Experimental data published in PubChem BioAssay AID1851 (National Center for Advancing Translational Sciences (NCATS), 2009).
“And” between values parts separate entries of the source, which are not always exact repeats. Equal entries are not always repeated. The campaign covered roughly 16,000 compounds. About 4,000 (25%) were called active. Roughly 26% stayed inconclusive and do not appear here. The call rests on the fitted dose curve; in most records, active means well fitted curve in the direction sought with a large enough effect; inconclusive means small, poorly fitted or top-dose-only effect, or effect the other way; inactive means no such curve, though single readings can be large or run the other way. The list is a sample of the results. Square brackets hold non-standard residues; d marks the D form. Peptide text beside a SMILES is read from it.
On the % scale 0 is the no-effect control and ±100 the full control effect.

The molecules below were run against Cytochrome P450 2C9 (Homo sapiens) (UniProt P11712) (assay: Cytochrome panel assay with activity outcomes). Details: recombinant CYP, pro-luciferin dealkylation, luminescence, p450-cyp2c9; series mostly up to 57.1 µM.
Chain of Cytochrome P450 2C9 (Homo sapiens) (P11712 whole entry, looked up): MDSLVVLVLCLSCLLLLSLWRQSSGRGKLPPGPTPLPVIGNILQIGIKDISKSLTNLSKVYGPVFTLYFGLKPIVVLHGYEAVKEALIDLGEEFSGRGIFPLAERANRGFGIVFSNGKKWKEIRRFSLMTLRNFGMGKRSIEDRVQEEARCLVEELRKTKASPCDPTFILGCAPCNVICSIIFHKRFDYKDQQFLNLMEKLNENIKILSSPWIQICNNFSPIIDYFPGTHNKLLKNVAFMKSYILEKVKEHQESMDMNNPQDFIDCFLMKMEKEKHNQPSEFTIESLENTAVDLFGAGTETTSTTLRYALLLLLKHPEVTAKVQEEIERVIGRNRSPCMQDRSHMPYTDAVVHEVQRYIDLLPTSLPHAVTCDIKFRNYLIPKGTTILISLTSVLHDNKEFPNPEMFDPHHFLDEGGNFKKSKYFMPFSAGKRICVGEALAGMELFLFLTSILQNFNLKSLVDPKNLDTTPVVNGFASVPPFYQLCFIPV
For CN(C)c1ncc2nc(-c3ccccc3)c(=O)n(CCC#N)c2n1, the AC50 was “inactive”.
In the case of O=C(c1cc(C(F)(F)F)cc(C(F)(F)F)c1)N1CCC2(CC1)CCN(c1ccncc1)CC2, the AC50 is reported as “inactive”.
CO[C@@H]1COC(=O)C/C=C\[C@@H](C)COC(=O)[C@H](Cc2ccccc2)NC(=O)C/C=C\[C@H]1C was tested, and the activity, negative = inhibition was -17.6% [at 11.4 µM] (inactive).
With O=C(Nc1ccc(S(=O)(=O)N2CCCCC2)cc1)c1ccc(CN2CCc3ccccc3C2)cc1 the AC50 was 3.16 µM (active).
With Cc1cccc(CNc2ncncc2-c2cccnc2)c1 the activity, negative = inhibition was 1.46% [at 2.29 µM] (inactive).
CCCN(CC1CC1)c1nc(C)nc(Nc2c(Cl)cc(Cl)cc2Cl)c1Cl was tested, and the AC50 was “inactive”.
O=C(CCN1CCN(c2ccccc2F)CC1)Nc1ccccc1F was tested, and the AC50 was 3.98 µM (active).
In the case of Cc1cccc(Nc2ccccc2C(=O)O)c1C, the AC50 is reported as 7.94 µM (active).
For O=C(CN1CCN(S(=O)(=O)c2ccccc2)CC1)NC(=O)NCc1ccccc1, the AC50 was “inactive”.
For CN(C)CCO[C@@H](c1ccc(Cl)cc1)c1ccccn1, the AC50 was “inactive”.
CCn1c(SCC(=O)Nc2nc3ccc(C)cc3s2)nc2c(c1=O)SC(C)C2 (centres undefined) was tested, and the AC50 was 3.16 µM (active).
With Cc1ccc(CNCC(O)(c2ccc(F)cc2)c2ccc(F)cc2)cc1 the AC50 was 25.1 µM (active).
For CC1(C)S[C@@H]2[C@H](NC(=O)[C@H](C(=O)O)c3ccsc3)C(=O)N2[C@H]1C(=O)O, the activity, negative = inhibition was 27.8% [at 25.6 µM] (inactive).
COc1ccc(CNc2ncncc2-c2ccccc2C(F)(F)F)c(OC)c1 was tested, and the activity, negative = inhibition was -25.4% [at 2.29 µM] (inactive).
CN(C)c1ncc2nc(-c3ccccc3)c(=O)n(C3CC3)c2n1 was tested, and the AC50 was 10 µM (active).
With CSCC[C@H](C=O)NC(=O)[C@H](CC(C)C)NC(=O)[C@H](CC(C)C)NC(C)=O (Ac-Leu-Leu-[dM]-aldehyde) the AC50 was “inactive”.
For O=c1c(-c2cccc(Cl)c2)nc2cncnc2n1Cc1ccccc1, the AC50 was 1.26 µM (active).
In the case of CCCCC#Cc1nc(NC)c2ncn([C@@H]3O[C@@H](CO)[C@H](O)[C@H]3O)c2n1, the AC50 is reported as 0.631 µM (active).
Cc1ccc2nc(SCC(=O)c3ccc4c(c3)OCO4)[nH]c2c1 was tested, and the AC50 was 5.01 µM (active).
In the case of Fc1ccc(COc2ccc(Br)cc2CNCc2ccncc2)cc1, the AC50 is reported as 3.98 µM (active).
With COCCn1c(=O)c(C)nc2cnc(Oc3cccc(Cl)c3)nc21 the AC50 was 12.6 µM (active).
With CN(C)C(=O)c1ccc(-c2nccc(Nc3ccc(F)cc3)n2)cc1 the activity, negative = inhibition was -2.83% [at 2.29 µM] (inactive).
For COc1ccccc1CNc1ncnc2ccc(-c3cccnc3)cc12, the activity, negative = inhibition was 6.62% [at 2.29 µM] (inactive).
In the case of C[C@@H]1C[C@H](OC(=O)[C@@H](O)c2ccccc2)CC(C)(C)N1C, the AC50 is reported as “inactive”.
For Cn1cccc1C(=O)N1CCC2(CC1)CN(Cc1ccc(C#N)cc1)C2, the AC50 was “inactive”.
COc1ccc(/C(O)=C2/C(=O)C(=O)N(CCCC(=O)O)C2c2ccc(OC)cc2)cc1 (centres undefined) was tested, and the AC50 was “inactive”.
With COc1cccc(CC(C(=O)Nc2cc(C)ccc2C)c2nn[nH]n2)c1OC (centres undefined) the AC50 was “inactive”.
O=C1CC(N2CCN(C(c3ccccc3)c3ccccc3)CC2)C(=O)N1Cc1ccc(N2CCCC2=O)cc1 (centres undefined) was tested, and the AC50 was 7.08 µM (active).
O=C(Cc1ccccc1)NC1CCN(S(=O)(=O)c2ccc(C(=O)O)cc2)CC1 was tested, and the AC50 was “inactive”.
CCNc1ncc2nc(-c3cc(F)cc(F)c3)c(=O)n(-c3ccccc3)c2n1 was tested, and the AC50 was “inactive”.
CCNC(=S)NNC(=O)c1cc(CC(C)C)nc2ccccc12 was tested, and the AC50 was 2.82 µM (active).
COc1ccc(C2=NC(C(F)(F)F)(C(F)(F)F)c3c(n(C)c(=O)n(C)c3=O)N2)cc1 was tested, and the AC50 was 8.91 µM (active).
O=C(CSc1nnc(CNc2ccc(F)cc2)o1)N1c2ccccc2Sc2ccccc21 was tested, and the AC50 was 4.47 µM (active).
For COc1ccc(C[C@@H]2C(=O)N[C@H](C)C(=O)N(C)[C@@H]3Cc4ccc(cc4)Oc4cc(ccc4O)C[C@H](C(=O)N[C@@H](C)C(=O)N[C@H](C)C(=O)N2C)N(C)C3=O)cc1, the activity, negative = inhibition was 3.77% [at 11.4 µM] (inactive).
For COc1ccc2c(c1)CCc1sc(NC(=O)c3ccc(C)cc3)nc1-2, the AC50 was 5.01 µM (active).
For COc1ccc(-c2nc3cnc(N4CCN(C)CC4)nc3n(C)c2=O)cc1, the AC50 was “inactive”.
CN1CCc2c(c3c(n2C)CCN(C)[C@H]3c2ccccc2F)[C@@H]1c1ccccc1F was tested, and the AC50 was “inactive”.
For N=C(N)SCC(=O)O, the activity, negative = inhibition was -5.65% [at 11.4 µM] (inactive).
CCc1nnc(NC(=O)c2cc(-c3ccccc3)nn2-c2ccccc2)s1 was tested, and the AC50 was 8.91 µM (active).
With NS(=O)(=O)c1ccc(NS(=O)(=O)c2ccc(NC(=O)c3ccc(-c4ccccc4)cc3)cc2)cc1 the AC50 was 0.2 µM (active).
With C[C@@H](c1ccccc1)N1C(=O)[C@H]2[C@@H]3[C@H](O)C=CC(=O)[C@H]3CC[C@H]2C1=O the activity, negative = inhibition was 3.06% [at 11.4 µM] (inactive).
For O=C(NCCCN1CCN(C2CCCCC2)CC1)Nc1ccccc1C(F)(F)F, the AC50 was “inactive”.
COc1ccc(OC)c(C(=O)CSc2nnc(Cc3cccs3)n2CCc2ccccc2)c1 was tested, and the AC50 was 1.58 µM (active).
In the case of O=C(Cn1cccc1)NC1CCCCCC1, the AC50 is reported as “inactive”.
With COC(=O)c1ccc(Oc2cc(C)nc(-n3nc(C)cc3C)n2)cc1 the AC50 was 25.1 µM (active).
In the case of COc1ccc(-n2c(CNC(=O)c3cc(OC)c(OC)c(OC)c3)n[nH]c2=S)cc1, the AC50 is reported as “inactive”.
In the case of c1ccc(Nc2nc(-c3ccoc3)nc3ccccc23)cc1, the activity, negative = inhibition is reported as -10.3% [at 2.29 µM] (inactive).
In the case of CCOC(=O)c1c(NC(=O)c2ccc(N3CCOCC3)c([N+](=O)[O-])c2)sc(C)c1C, the AC50 is reported as “inactive”.
In the case of CN(c1ccc(C(=O)NC2CC3CCC2C3)cc1)S(C)(=O)=O (centres undefined), the AC50 is reported as “inactive”.
For Cc1ccc(S(=O)(=O)N[C@H]2COC(=O)CC=C[C@@H](C)[C@H]3C=C[C@H](O)[C@@H](COC(=O)CC=C[C@H]2C)O3)cc1, the activity, negative = inhibition was -13.5% [at 11.4 µM] (inactive) and 14.3% [at 11.4 µM] (inactive).
Nc1nc(Cl)nc2c1ncn2[C@@H]1O[C@@H](COP(=O)(O)OP(=O)(O)OP(=O)(O)O)[C@@H](O)[C@H]1O was tested, and the AC50 was “inactive”.
In the case of C#CCN(C)Cc1ccccc1, the AC50 is reported as “inactive”.
For O=C(O)c1cc(=O)c2c(OCC(O)COc3cccc4oc(C(=O)O)cc(=O)c34)cccc2o1, the activity, negative = inhibition was 10.9% [at 25.6 µM] (inactive).
In the case of Cc1ccc(Cl)cc1N1CCN(S(=O)(=O)c2ccc3c(c2)OCCO3)CC1, the AC50 is reported as 2.82 µM (active).
With O=C(c1ccccc1)c1nn(-c2ccccc2)c(=O)cc1C(F)(F)F the AC50 was 10 µM (active).
CCOC(=O)N/N=C1/C[C@@H](O)[C@@H](O)[C@@H]2[C@@H]3C(=O)N(C(C)(C)C)C(=O)[C@H]3CC[C@H]12 was tested, and the activity, negative = inhibition was -0.388% [at 11.4 µM] (inactive).
C1CCC(N=C(NC23CC4CC(CC(C4)C2)C3)N2CCOCC2)CC1 was tested, and the AC50 was “inactive”.
For OC[C@@H]1O[C@H](n2cnc3c(/C=C(\O)c4ccccc4)ncnc32)[C@H](O)[C@@H]1O, the activity, negative = inhibition was 0.392% [at 11.4 µM] (inactive).
CCOc1ccc(Cl)cc1CNCCNCCO was tested, and the AC50 was “inactive”.
In the case of CSc1nc2c(c(C(F)(F)F)n1)CC(C)CC2 (centres undefined), the AC50 is reported as “inactive”.
For C[C@@H]1O[C@H](O[C@@H]2[C@@H](Oc3cc(O)c4c(c3)O[C@H](c3ccc(O)cc3)CC4=O)O[C@@H](CO)[C@@H](O)[C@H]2O)[C@@H](O)[C@H](O)[C@@H]1O, the activity, negative = inhibition was -28.2% [at 25.6 µM] (inactive).
For C[C@@H]1CC[C@H]2C(=O)N3[C@@H](CC[C@@H](C)[C@@H]3c3ccc(Br)cc3)C(=O)N2[C@@H]1c1ccc(Br)cc1, the AC50 was 3.98 µM (active).
In the case of C[N+](C)(C)CCO, the AC50 is reported as “inactive”.
In the case of Clc1ccc(CSc2ncnc3c2ncn3[C@@H]2CCCCO2)cc1, the activity, negative = inhibition is reported as -17.8% [at 11.4 µM] (inactive).
For Cc1cccc(-c2c3c(=O)n(C)c(=O)n(C)c3cn2C2CCCCC2)c1, the AC50 was 10 µM (active).
For O=C(NC1CCCCC1)c1sc(=S)n2c1[nH]c(=O)c1ccccc12, the AC50 was 0.2 µM (active).
CN1CCCC[C@@H]1CCN1c2ccccc2Sc2ccc(S(C)=O)cc21 (some centres undefined) was tested, and the AC50 was “inactive”.
With O=S(=O)(N/N=C\c1cn(-c2ccccc2)nc1-c1ccccc1)c1ccccc1 the AC50 was 4.47 µM (active).
Cn1cccc1C(=O)N1CCC2(CC1)CCN(c1cccc(-c3ccccc3)c1)CC2 was tested, and the AC50 was “inactive”.
In the case of CC(=O)N(/N=C1\Sc2ccccc2C1=O)c1ccccc1C, the AC50 is reported as 14.1 µM (active).
CCN(CC)CCOC(=O)[C@@H](c1ccccc1)C1CCCCC1 was tested, and the AC50 was “inactive”.
For Cc1n[nH]c(=S)n1/N=C/c1ccccc1OCc1ccc(Cl)cc1, the AC50 was “inactive”.
CO/N=C(/CNC(=O)c1ccc(Cl)cc1Cl)c1ccc(Cl)cc1 was tested, and the AC50 was 1.12 µM (active).
In the case of CCSc1nnc(NC(=O)CSc2nc3c(cc2C#N)CCCC3)s1, the AC50 is reported as 2.51 µM (active).
With NS(=O)(=O)c1ccc(NCc2cnc3ccccc3n2)cc1 the activity, negative = inhibition was 1.39% [at 11.4 µM] (inactive).
With C/C(CCN1CCc2nc(-c3ccccc3)c(-c3ccccc3)cc2C1)=N\OC[C@@H](O)COCc1ccco1 the activity, negative = inhibition was -7.86% [at 11.4 µM] (inactive).
With COc1ccccc1C1(CC(=O)Nc2nccs2)CCOC(C(C)C)C1 (centres undefined) the AC50 was 10 µM (active).
With Cc1noc(C)c1-c1ccc2ncnc(NCc3cccnc3)c2c1 the activity, negative = inhibition was -6.6% [at 2.29 µM] (inactive).
For COc1ccc(OC)c(C2CC(=O)C3=C(C2)NC(=O)CC3c2ccc(O)c(OC)c2)c1 (centres undefined), the AC50 was 11.2 µM (active).
For CC(C)=CCC/C(C)=C/CO/N=C1/C[C@@H](O)[C@@H](O)[C@@H]2[C@@H]3C(=O)N(C(C)(C)C)C(=O)[C@H]3CC[C@H]12, the activity, negative = inhibition was 23% [at 11.4 µM] (inactive).
In the case of O=C(OCC(=O)c1cccs1)c1cccc(C(=O)OCC(=O)c2cccs2)n1, the AC50 is reported as 8.91 µM (active).
In the case of O=C(c1ccco1)N1CCC2(CC1)CCN(c1ccccc1)CC2, the AC50 is reported as “inactive”.
CO[C@H]1COC(=O)C/C=C\[C@H](C)[C@@H](NS(=O)(=O)c2ccc(C)cc2)COC(=O)C/C=C\[C@@H]1C was tested, and the activity, negative = inhibition was -17.2% [at 11.4 µM] (inactive) and -4.44% [at 11.4 µM] (inactive).
With COc1ccc2nc(NC(C)=O)sc2c1 the AC50 was “inactive”.
For CCOc1cc(C2CC(=O)c3c(ccc4ccccc34)N2)ccc1O (centres undefined), the AC50 was 3.16 µM (active).
CCOc1ccc(NC(=O)c2ccc(Br)o2)c([N+](=O)[O-])c1 was tested, and the AC50 was “inactive”.
In the case of Cc1ccccc1OCCCn1c(=O)sc2ccccc21, the AC50 is reported as 5.01 µM (active).
Cn1c2c(c(=O)n(C)c1=O)[C@@H]1c3c(ccc4ccccc34)OC[C@@H]1CO2 was tested, and the AC50 was 12.6 µM (active).
For CCCN=Cc1c(CCC)[nH]n(-c2nc3ccccc3s2)c1=O, the AC50 was 10 µM (active).
